In PubChem BioAssay AID435003 (Sanford-Burnham Center for Chemical Genomics, 2010) one finds inhibition data, which are given here for 20 compounds.

Structures are written as SMILES. In all, about 330,000 compounds went through this assay and about 1,700 (0.52%) were called active. Rule as the data show it: active = inhibition above about 50%; inactive = the rest. For the sample, actives were picked, then their nearest neighbours and some compounds at random.

A short description of this test: inhibitors of induced NF-kB luciferase reporter, primary screen, TCR NF-kB activation inhibitor project, cell-based, luminescence, uHTS (AID 435003). The note with it: at 4 µM, hits give high values; NF-kB luciferase reporter unless noted.
For `Cc1cc2ccccn2c1C(C[N+](=O)[O-])c1c(F)cccc1Cl` (stereo not given), the inhibition – broadly, the drop in the measured response relative to a control, in per cent – is 71.3% (active).

As for `O=C(NCC(c1cccnc1)N1CCN(c2ccccc2)CC1)Oc1ccccc1` (stereo not given), the inhibition is 10.4% (inactive).

For `CCOc1ccc(-c2cc(C)[n+](CCN(CC)CC)c(-c3ccc(OCC)cc3)c2)cc1`, the inhibition was 72.8% (active).

Consider `CCN(CC)P(=O)(Oc1cccc(C)c1)N(CC)CC`, for which the inhibition was 4.24% (inactive).

Turning to `Cc1cc(N2C(=O)C3CCCN3C2c2ccc(Cl)c(Cl)c2)no1` (stereo not given), the inhibition is -12.8% (inactive).

Turning to `O=C(CCNS(=O)(=O)c1ccccc1)Nc1ccc(Cl)cc1C(=O)c1ccccc1`, the inhibition was -5.78% (inactive).

For the compound `CN1CCc2cc3c(cc2[C@H]1[C@@H]1OC(=O)c2c1ccc1c2OCO1)OCO3`, the inhibition is 5.76% [Jurkat, PMA/ionomycin-induced NF-kB luciferase reporter] (inactive).

For the compound `COc1ccccc1C1=NCc2nnc(CSC)n2-c2ccc(Cl)cc21`, the inhibition was -5.97% (inactive).

Take `C[C@]12CC[C@H](O)C[C@H]1CC[C@@H]1C2CC[C@]2(C)[C@@H](C3=CC(=O)OC3)[C@@H](O)C[C@]12O` (stereo not given in full): the inhibition was 79.5% [Jurkat, PMA/ionomycin-induced NF-kB luciferase reporter] (active).

Consider `C[C@]12CCC3C(CC[C@H]4C[C@@H](O)CC[C@]34C)C1CC[C@@H]2O` (stereo not given in full), for which the inhibition was 10.7% (inactive).

On to `O=C(c1cc2nc(-c3ccccc3)cc(-c3ccccc3)n2n1)N1CCC2(CC1)OCCO2`, for which the inhibition was -2.97% (inactive).

Turning to `COC(=O)[C@@H]1C(OC(=O)c2ccccc2)CC2CCC1N2C` (stereo not given in full), the inhibition is -16.7% (inactive).

In the case of `CCOC(=O)C1(Cc2ccc(Cl)cc2)CCN(C(C)CCn2cccn2)CC1` (stereo not given), the inhibition is -3.65% (inactive).

Consider `c1ccc(C2NCc3ccccc3-n3cccc32)cc1` (stereo not given), for which the inhibition was 10.4% (inactive).

Take `CNC(=O)O/N=C(\N)Cc1csc2ccc(Cl)cc12`: the inhibition was -0.793% (inactive).

On to `CCCCCCCCCCCCn1ccc(=N)cc1`, for which the inhibition is 94.2% (active).

Regarding `COc1ccc(N2C(=O)/C(=C/c3ccco3)C(=O)NC2=S)cc1`, the inhibition is 1.64% (inactive).

For the compound `C[C@]12CCC3C(CC[C@H]4C[C@@H](O)CC[C@]34C)C1C[C@@H](O)[C@H]2O` (stereo not given in full), the inhibition is -3.46% (inactive).

`CN1CCN(/N=C/c2c[nH]c3ccccc23)CC1`: the inhibition is -15.1% (inactive).

`Cc1nn(Cc2ccccc2Cl)c(Cl)c1C(=O)OC(C(=O)NC(N)=O)C(C)C` (stereo not given): the inhibition was 11.3% (inactive).
